Source: PubChem BioAssay (NCI)
This is part of a sample that, as a whole, favours compounds with a hit. Of some 79,000 tested, about 15% had one in any assay. Activity calls are given as the source filed them. Cut-off read from the data, not from the text of the source: active = growth inhibition above about 70%; inactive = the rest.

Assays:
[1] = NCI Yeast Anticancer Drug Screen. Data for the rad50 strain (AID 155);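 note: 0% = growth of vehicle-only cultures of the same strain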; conditions: S. cerevisiae rad50 strain growth inhibition, stronger effect = higher value
Procedure, shortened: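 Inhibition values express reduced yeast growth in compound-treated cultures relative to vehicle-treated controls.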

[2] = NCI Yeast Anticancer Drug Screen. Data for the mec2-1 strain (AID 157); conditions: S. cerevisiae mec2-1 strain, stronger effect = higher value
Procedure, shortened: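 Mutant yeast (mec2-1) grown with compound; growth inhibition relative to vehicle control reported.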

[3] = NCI Yeast Anticancer Drug Screen. Data for the sgs1 mgt1 strain (AID 161);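 note: 0% = growth of cultures given vehicle only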; conditions: S. cerevisiae sgs1 mgt1 strain, stronger effect = higher value
Procedure, shortened: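 Yeast cells carrying a defined DNA-repair defect were exposed to test compounds. Growth inhibition was measured relative to vehicle-treated controls.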

[4] = NCI Yeast Anticancer Drug Screen. Data for the cln2 rad14 strain (AID 165);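 note: 0% = growth equal to vehicle treated cultures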; conditions: S. cerevisiae cln2 rad14 strain, stronger effect = higher value
Procedure, shortened: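 Readout is yeast growth inhibition versus vehicle-treated controls, using a strain with cln2 and rad14 alterations exposed to compound.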

[5] = NCI Yeast Anticancer Drug Screen. Data for the bub3 strain (AID 167); conditions: S. cerevisiae bub3 mutant strain, stronger effect = higher value
Procedure, shortened: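 Steps: expose the mutant yeast strain to compound; grow alongside vehicle-treated cultures; measure growth; express inhibition against the vehicle cultures.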

[6] = NCI Yeast Anticancer Drug Screen. Data for the mlh1 rad18 strain (AID 175); conditions: S. cerevisiae mlh1 rad18 strain growth inhibition, stronger effect = higher value
Procedure, shortened: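 Genetically defined yeast (DNA repair-deficient) exposed to compounds; growth inhibition determined relative to vehicle.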

[7] = at 5.0 µM (retest, dose inferred, filed as 0.5)
[8] = at 50.0 µM (retest, dose inferred, filed as 5.0)

Measured: growth inhibition

O=C1O/C(=C\c2ccccc2)c2ccccc21
inactive: [1]; [7] 3% | [1]; [8] 66% | [1]; at 50.0 µM 46.5% | [2]; [7] -41% | [2]; [8] 20% | [2]; at 50.0 µM 37.1% | [3]; [7] 1% | [3]; [8] 47% | [3]; at 50.0 µM 47.6% | [4]; [7] -4% | [4]; [8] -1% | [4]; at 50.0 µM 1.8% | [5]; [7] 40% | [5]; [8] 63% | [5]; at 50.0 µM 54.5% | [6]; [7] 2% | [6]; [8] 50% | [6]; at 50.0 µM 68.3%

CCOC(=O)c1c(SCC#N)n(-c2ccccc2)c(=S)n(-c2ccccc2)c1=O
inactive: [1]; [7] 12% | [1]; [8] 35% | [2]; [7] -7% | [2]; [8] 39% | [3]; [7] -8% | [3]; [8] 48% | [4]; [7] -6% | [5]; [7] 1% | [6]; [7] -11%
active: [1]; at 50.0 µM 80% | [2]; at 50.0 µM 81.2% | [3]; at 50.0 µM 75.3% | [4]; [8] 77% | [4]; at 50.0 µM 78% | [5]; [8] 85% | [5]; at 50.0 µM 88.5% | [6]; [8] 81% | [6]; at 50.0 µM 75.2%

Cc1nc2c([N+](=O)[O-])c(N3CCCCC3)c([N+](=O)[O-])cc2[nH]1
inactive: [1]; [7] 10% | [2]; [7] 13% | [3]; [7] 13% | [4]; [7] 17% | [5]; [7] 0% | [6]; [7] 8%
active: [1]; [8] 97% | [1]; at 50.0 µM 98.8% | [2]; [8] 98% | [2]; at 50.0 µM 99% | [3]; [8] 98% | [3]; at 50.0 µM 99.1% | [4]; [8] 94% | [4]; at 50.0 µM 97.7% | [5]; [8] 83% | [5]; at 50.0 µM 98.7% | [6]; [8] 98% | [6]; at 50.0 µM 99.1%

O=[N+]([O-])c1cnc(F)c(Br)c1
active: [1]; [7] 99% | [1]; [8] 99% | [1]; at 50.0 µM 99.1% | [2]; [7] 99% | [2]; [8] 100% | [2]; at 50.0 µM 99.2% | [3]; [7] 99% | [3]; [8] 99% | [3]; at 50.0 µM 99.2% | [4]; [7] 98% | [4]; [8] 99% | [4]; at 50.0 µM 98.7% | [5]; [7] 99% | [5]; [8] 99% | [5]; at 50.0 µM 99.1% | [6]; [7] 99% | [6]; [8] 99% | [6]; at 50.0 µM 99.3%

O=S(=O)(Nc1ccccn1)c1ccc(NCc2c3ccccc3nc3cc(Cl)ccc23)cc1
inactive: [1]; [7] 0% | [1]; [8] 65% | [1]; at 50.0 µM 65.9% | [2]; [7] 4% | [2]; [8] 37% | [2]; at 50.0 µM 55.2% | [3]; [7] -2% | [3]; [8] 66% | [3]; at 50.0 µM 54.5% | [4]; [7] 6% | [4]; [8] 36% | [4]; at 50.0 µM 31.9% | [5]; [7] 8% | [5]; at 50.0 µM 34.8% | [6]; [7] 3% | [6]; [8] 52%
active: [5]; [8] 76% | [6]; at 50.0 µM 71.8%

COc1ncc(Br)cc1C(=O)NCCc1ccc(S(=O)(=O)NC(=O)NC2CCCCC2)cc1
active: [1]; [8] 96% | [1]; at 50.0 µM 92.8% | [2]; [8] 94% | [2]; at 50.0 µM 95.5% | [3]; [8] 94% | [3]; at 50.0 µM 95.3% | [4]; [8] 96% | [4]; at 50.0 µM 96.2% | [5]; [8] 97% | [5]; at 50.0 µM 94.2% | [6]; [8] 94% | [6]; at 50.0 µM 94.9%
inactive: [1]; [7] 4% | [2]; [7] 5% | [3]; [7] -1% | [4]; [7] 5% | [5]; [7] 18% | [6]; [7] 11%
